# Screening data deposited in PubChem by several laboratories.
# Hits are enriched below; roughly 1.8% of the tested compounds scored in any of these assays.
# RN4220 kill: growth inhibition of S. aureus RN4220, primary screen, OD600; actives 0.33% (n = 330,000); inhibition, % (no concentration beside the values); 16 h; in the data active means inhibition above about 85%;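 further: plate controls were untreated cells for no effect and reference antibiotic for full effect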
# VHR inh abs: VHR1 phosphatase inhibitors, primary screen, biochemical, absorbance, uHTS | recombinant VHR phosphatase, pNPP absorbance | AID 1654, 2009 | actives 0.52% (n = 290,000) | Dual specificity protein phosphatase 3 (Homo sapiens), P51452 | inhibition, % at 13.3 µM; in the data active means inhibition above about 50%
# Target sequence (P51452 whole entry, looked up): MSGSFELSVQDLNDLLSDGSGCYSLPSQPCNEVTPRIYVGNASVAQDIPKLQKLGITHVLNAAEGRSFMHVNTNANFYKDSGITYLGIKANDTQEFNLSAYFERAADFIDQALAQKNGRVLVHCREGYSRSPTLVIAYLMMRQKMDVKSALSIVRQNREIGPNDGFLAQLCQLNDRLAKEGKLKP
# ugtP null kill: growth inhibition of ugtP-null S. aureus, primary screen, RN4220 ugtP deletion, OD600 | growth inhibition, % (no concentration beside the values) | actives 0.54% (n = 330,000) | AID 1259309, 2017 | 16 h; in the data active means growth inhibition above about 68%;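 further: plate controls were untreated wells for no effect and antibiotic for full effect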
# PfHsp40 yeast: rescue of yeast from PfHsp40 toxicity, primary screen, S. cerevisiae, ATP luminescence; S. cerevisiae expressing PfHsp40, growth rescue; growth rescue, % at 12.5 µM; actives 0.68% (n = 340,000); AID 504582, 2011; in the data active means growth rescue above about 28%, passing the limit was not always enough;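 further: yeast W303a lacking pdr1 and pdr3 grown in galactose medium; growth measured after three days at 30 °C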
# Mtb hypoxia inh: PubChem AID 1159583 | fluorescence inhibition, % (no concentration beside the values) | M. tuberculosis hypoxia-regulated fluorescent reporter, fluorescence | actives 0.1% (n = 300,000); in the data active means fluorescence inhibition mostly above about 23%, no sharp cut-off; inactive means mostly below about 17%
# PriA SSB inh: inhibitors of Klebsiella pneumoniae PriA binding to SSB C-terminal tail, primary screen, biochemical, AlphaScreen | AlphaScreen SSBct-PriA binding, biotinylated peptide | actives 0.6% (n = 430,000) | PriA–SSB C-terminal tail interaction (Klebsiella pneumoniae) | AID 1272365, 2023 | inhibition, % at 33 µM; in the data active means inhibition mostly above about 37%, no sharp cut-off; inactive means mostly below about 20%;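 further: plate controls were negative control peptide for no effect and reference peptide for full effect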
# Numbers without * were called inactive; u = inconclusive; x = no result given; ! = a repeat was not active.
SMILES,RN4220 kill,VHR inh abs,ugtP null kill,PfHsp40 yeast,Mtb hypoxia inh,PriA SSB inh
CCc1ccc(S(=O)(=O)NCc2nn(CCN3CCCC3)c(=O)c3ccccc23)s1,x,x,x,x,x,44.0*
NC(=S)n1[nH]c(-c2ccc([N+](=O)[O-])cc2)c(N=Nc2cccc([N+](=O)[O-])c2)c1=O,5.6,81.3*,-7.9,-0.2,10.2,19.1
COc1ccc(S(=O)(=O)N(C)CC(=O)N2CCCC2)cc1OC,2.4,53.3*,15.2,-0.9,6.3,-12.6
O=C1CCCCC=CCC(CC(=O)N(CCO)Cc2ccccc2)C(=O)NCCO1 (configuration not stated),4.9,x,0.8,x,15.6,x
CCn1c(SCC(=O)NN=C/C=C/c2ccccc2[N+](=O)[O-])nnc1-c1ccccc1,2.2,x,2.9,x,6.8,9.1
CS(=O)(=O)N1CCN(c2ccccc2NC(=O)c2ccc([N+](=O)[O-])o2)CC1,99.8*,6.4,87.6,-0.5,8.8,-15.5
N#C/C(=C\c1ccc(-c2ccc([N+](=O)[O-])cc2)o1)C(=O)NCc1ccco1,x,x,x,x,x,-1.0
O=[N+]([O-])c1cccc(S(=O)(=O)Nc2ccc(S(=O)(=O)Nc3nccs3)cc2)c1,6.2,22.1,7.6,-0.8,15.6,-5.3
COc1ccc(CCNc2nnc(-c3ccc(C)cc3)c(=O)[nH]2)cc1OC,x,x,x,x,x,4.0
C[C@H](O)[C@H]1CC[C@H]2[C@@H]3CCC4=CC(=O)CC[C@]4(C)[C@H]3CC[C@]12C,x,4.7,x,158.1*,x,7.8
O=c1[nH]c(NN=Cc2ccc(F)cc2)nc2ccccc12,-2.0,x,-8.3,x,5.7,-5.2
COc1ccccc1C(=O)NCCn1cc(SCc2ccc(C(F)(F)F)cc2)c2ccccc21,x,x,x,x,x,6.0
COc1cc(/C=C/C(=O)OCC(=O)NC(=O)NC(C)(C)C)ccc1OCC#N,2.1,-11.0,7.2,83.0*,13.8,1.6
Cc1cc(C)cc(N(C)S(=O)(=O)c2ccsc2-c2nc(-c3cccc(Cl)c3)no2)c1,x,x,x,x,x,-17.0
CCOC(=O)c1sc(=S)n(-c2ccc(OC)cc2)c1C,-0.7,-4.0,-4.5,x,-17.4,6.7
CC(C)c1ccc(S(=O)(=O)/N=C2/C=C(Sc3ncn[nH]3)C(=O)c3ccccc32)cc1,x,27.0,x,-0.6,x,x
C/C(=N\N1C(C)CCCC1C)c1ccccc1O (configuration not stated),x,52.6*,x,-0.3,x,x
COc1cc(OC)cc(-c2sc3ccc(OC)cc3c2-c2ccc(O)cc2)c1,99.5*,x,100.4*,u,7.5,-9.5
O=C(CSc1cccc[n+]1[O-])Nc1ccccc1Oc1ccccc1,13.4,1.2,0.2,89.9*,x,-6.9
CCCCCCc1cc2cc(-c3nnc(-c4ccccc4OC)o3)c(=O)oc2cc1O,x,2.6,x,-0.2,x,-9.9
Cc1cc(N2CCOCC2)nc(Nc2ccc(NC(=O)c3ccc(-c4ccccc4)cc3)cc2)n1,x,x,x,x,x,-10.0
S=C(NN=C1CCc2ccccc21)NC1CCCCC1,1.8,x,9.7,x,12.5,12.4
COc1ccc(NC(C)C(=O)NN=Cc2ccccc2OCc2cccc(Br)c2)cc1 (configuration not stated),0.1,x,-6.7,x,-12.1,3.3
FC(F)(F)c1cc(C(F)(F)F)c2ccc(N3CCN(c4ccc(Cl)cc4)CC3)nc2n1,40.6,23.1,48.4,-0.6,12.6,-20.9
CCOP(=O)(OCC)c1nc(-c2ccc(OC)cc2)oc1N1CCOCC1,5.6,15.2,11.8,0.8,13.7,-10.4
SMILES,RN4220 kill,VHR inh abs,ugtP null kill,PfHsp40 yeast,Mtb hypoxia inh,PriA SSB inh
Cc1cc(NC(=O)CCC(=O)N(C2CC2)C(C(=O)NC(C)(C)C)c2ccccc2Cl)no1 (configuration not stated),-0.8,16.6,7.4,1.2,-0.3,9.9
Cc1ccc(C2CC(=O)Nc3c2ccc2ccccc32)cc1[N+](=O)[O-] (configuration not stated),x,4.2,x,0.2,x,41.8*
O=C(CSc1ccccn1)Nc1ccc2ccccc2c1,6.5,20.4,13.1,x,-0.3,x
COc1ccccc1/C=C1\SC(=S)N(NS(=O)(=O)c2ccc(C)cc2)C1=O,95.5*,10.4,81.5,32.3*,-19.2,-1.4
Nc1ncnc2c(C3OC(CO)C(O)C3O)scc12 (configuration not stated),x,x,x,144.8*,x,0.5
Cn1c(=O)c2c(nc(SCC(=O)NCc3ccco3)n2C)n(C)c1=O,3.2,18.2,12.9,0.7,9.3,-1.8
CN(C)[C@@H]1C(=O)C(C(=O)NCN2CCCC2)=C(O)[C@@]2(O)C(=O)C3=C(O)c4c(O)cccc4[C@@](C)(O)C3CC12 (some centres not stated),x,66.4*,x,x,x,x
CCCn1c2ccccc2c2cc(C(=O)O)ccc21,x,0.4,x,325.3*,x,-12.5
CC(Cc1ccoc1)NC(=O)c1csc(-c2ccccc2)n1 (configuration not stated),x,x,x,x,x,5.0
CCN1CCN(c2ccc(S(=O)(=O)N3CCCCC3)cc2NC(=O)c2ccc([N+](=O)[O-])o2)CC1,10.0,x,3.4,-1.4,5.9,-0.8
CN(C)c1cccc(NC(=O)CCc2ccccc2)c1,4.7,-12.2,9.0,0.7,x,53.6*
O=C(Nc1nc(-c2ccccn2)cs1)c1ccno1,x,x,x,x,x,125.0*
CCOc1ccc(NC(=O)NCC2CCN(Cc3ccc(F)cc3)CC2)cc1,-0.4,56.9*,2.5,-0.8,9.7,-6.0
CCCC1(CCC)C(=O)NC(=Nc2ccc(C)cc2)NC1=O,-3.0,17.4,6.9,x,-11.1,x
COc1ccc(-c2oc3ccccc3c2C#CC(C)(C)O)cc1,-2.9,x,18.4,38.4*,7.8,-43.8
COc1ccc(S(=O)(=O)CC(=O)N2CC(=O)Nc3ccccc32)cc1,x,x,x,x,x,-13.0
Cc1ccc(-c2csc(-c3c[nH]c4ccccc34)n2)c(C)c1,-7.1,9.9,94.7*,0.0,x,1.9
CCCc1cc(-c2n[nH]c(=S)n2-c2cccc(C)c2)cs1,-0.3,19.7,25.7,67.7*,3.5,0.7
Cc1cc(C)nc(NC(=O)CSc2nc3cc(Cl)ccc3s2)n1,0.1,2.0,-3.1,66.1*,x,-18.6
CCOC(=O)c1c(-c2ccccc2)oc2ccc(O)cc12,2.4,21.9,2.5,317.8*,14.8,-26.2
CCn1c(SCC(=O)Nc2oc(-c3ccccc3)c(-c3ccccc3)c2C#N)nnc1-c1ccco1,-10.5,-7.3,5.6,-2.0,x,20.8
O=C(/C=C/c1ccco1)NC(=S)Nc1ccccc1N1CCOCC1,2.9,6.2,97.9*,1.1,5.1,21.4
O=[N+]([O-])c1cccc(OCc2cn3cccnc3n2)c1,3.0,52.7*,2.1,-1.8,12.4,0.1
O=C1N(c2ccc(Cl)cc2)C(c2cccnc2)N2CCCN12 (configuration not stated),-0.7,-6.2,-7.3,287.1*,4.8,-10.1
CCOc1ccccc1-c1cc(C(=O)NN=Cc2cccnc2)c2ccccc2n1,3.6,x,2.1,x,13.8,-8.8
SMILES,RN4220 kill,VHR inh abs,ugtP null kill,PfHsp40 yeast,Mtb hypoxia inh,PriA SSB inh
COc1cc(C(=O)N=c2sccn2C)c([N+](=O)[O-])cc1OC,3.4,30.4,2.5,-2.0,2.5,-7.2
O=C(NC1C=CS(=O)(=O)C1)C1(c2ccccc2)CCCC1 (configuration not stated),x,x,x,x,x,-6.0
O=C(OCC#CCSc1nnc(-c2ccc(Br)cc2)o1)c1cccs1,9.4,25.8,-0.7,2.2,40.6*,-61.0
C=CCNC(=S)NNC(=O)c1ccc(OCCC)cc1,-3.5,13.6,-3.7,0.4,0.7,-11.8
O=C(O)CCCC(=O)N1CCN(c2nc(-c3ccccc3Cl)c3cc(Br)ccc3n2)CC1,15.2,1.0,39.7,47.3*,-2.0,2.3
N#Cc1ccc(CON=Cc2ccccc2)cc1,6.9,x,-2.7,x,13.1,-22.7
CC(=O)c1ccc(C)cc1OC(=O)c1cccc(F)c1,8.4,14.4,7.5,-0.4,2.8,-11.1
COc1ccc(Nc2ccnc(Nc3ccc(OC)cc3)n2)cc1,2.7,-4.1,-15.3,0.0,2.0,44.9*
